Each structure is given as a SMILES string. Records with an inconclusive call do not appear. A number with no mark means an inactive call. The source made the active and inactive calls. Calls follow the shape of the dose curve; as a rule, active = well fitted curve in the direction sought with a large enough effect; inconclusive = small, poorly fitted or top-dose-only effect, or another doubt; inactive = no such curve, though single readings can be large; an effect the other way counts as inactive or inconclusive.

The source of these data is PubChem BioAssay (NCATS).

In assay [1] the target is Rap guanine nucleotide exchange factor 3 (Homo sapiens) (UniProt O95398). Put plainly: Confirmatory qHTS for agonist of cAMP-regulated guanine nucleotide exchange factor 3 (EPAC1) (AID 1645881).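 Also: EPAC1 catalysed release of BODIPY-GDP from Rap1B seen as fluorescence loss; 100% = effect of cAMP agonist control; nearly all actives have a fitted effect of over 75% in size.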
The target in assay [2] is Rap guanine nucleotide exchange factor 4 (Homo sapiens) (UniProt Q8WZA2). As to the kind of experiment: Confirmatory qHTS for agonist of cAMP-regulated guanine nucleotide exchange factor 4 (EPAC2) (AID 1645884;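 also: nucleotide exchange releases bodipy-GDP from Rap1 and this lowers its fluorescence; % is scaled to controls: 0 for no effect and ±100 for the full control effect; nearly all actives have a fitted effect of over 65% in size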). (In general: qHTS replaces the single test concentration by a dilution series.)
Assay [3] has the same target. As to the kind of experiment: Confirmatory qHTS for antagonist of cAMP-regulated guanine nucleotide exchange factor 4 (EPAC2) (AID 1645885). Also: nearly all actives have a fitted effect of over 25% in size. Also: potency is read from the fitted curve at half-maximal effect. As to activity change, negative = inhibition: % is scaled to controls: 0 for no effect and ±100 for the full control effect.
For assay [4], the target named is Rap guanine nucleotide exchange factor 3 (Homo sapiens) (UniProt O95398). As to the kind of experiment: Counterscreen qHTS for antagonist of cAMP-regulated guanine nucleotide exchange factor 3 (EPAC1) (AID 1645888).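 Also: fluorescence loss as bound BODIPY-GDP is released from Rap1B; % of control where 0% means no effect.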 A digest of the protocol: (§1)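 Rap1B–BODIPY-GDP (250 nM) with 50 uM GDP; compounds pin-transferred to 9.74 nM–152 uM final (activator) or from 7.32 nM upwards (inhibitor). Fluorescence Ex/Em 480/540 nm read at 5 and 30 min, then after adding cAMP or buffer, at room temperature.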
(A counterscreen serves to expose hits that act by an unwanted route or on another target.)

The target is the same in assay [5]. Put plainly: Counterscreen qHTS for agonist of cAMP-regulated guanine nucleotide exchange factor 3 (EPAC1) (AID 1645889). Also: % of control where 0% means no effect; nearly all actives have a fitted effect of over 40% in size. The essentials: as §1

Rap guanine nucleotide exchange factor 4 (Homo sapiens), sequence (Q8WZA2 whole entry, looked up): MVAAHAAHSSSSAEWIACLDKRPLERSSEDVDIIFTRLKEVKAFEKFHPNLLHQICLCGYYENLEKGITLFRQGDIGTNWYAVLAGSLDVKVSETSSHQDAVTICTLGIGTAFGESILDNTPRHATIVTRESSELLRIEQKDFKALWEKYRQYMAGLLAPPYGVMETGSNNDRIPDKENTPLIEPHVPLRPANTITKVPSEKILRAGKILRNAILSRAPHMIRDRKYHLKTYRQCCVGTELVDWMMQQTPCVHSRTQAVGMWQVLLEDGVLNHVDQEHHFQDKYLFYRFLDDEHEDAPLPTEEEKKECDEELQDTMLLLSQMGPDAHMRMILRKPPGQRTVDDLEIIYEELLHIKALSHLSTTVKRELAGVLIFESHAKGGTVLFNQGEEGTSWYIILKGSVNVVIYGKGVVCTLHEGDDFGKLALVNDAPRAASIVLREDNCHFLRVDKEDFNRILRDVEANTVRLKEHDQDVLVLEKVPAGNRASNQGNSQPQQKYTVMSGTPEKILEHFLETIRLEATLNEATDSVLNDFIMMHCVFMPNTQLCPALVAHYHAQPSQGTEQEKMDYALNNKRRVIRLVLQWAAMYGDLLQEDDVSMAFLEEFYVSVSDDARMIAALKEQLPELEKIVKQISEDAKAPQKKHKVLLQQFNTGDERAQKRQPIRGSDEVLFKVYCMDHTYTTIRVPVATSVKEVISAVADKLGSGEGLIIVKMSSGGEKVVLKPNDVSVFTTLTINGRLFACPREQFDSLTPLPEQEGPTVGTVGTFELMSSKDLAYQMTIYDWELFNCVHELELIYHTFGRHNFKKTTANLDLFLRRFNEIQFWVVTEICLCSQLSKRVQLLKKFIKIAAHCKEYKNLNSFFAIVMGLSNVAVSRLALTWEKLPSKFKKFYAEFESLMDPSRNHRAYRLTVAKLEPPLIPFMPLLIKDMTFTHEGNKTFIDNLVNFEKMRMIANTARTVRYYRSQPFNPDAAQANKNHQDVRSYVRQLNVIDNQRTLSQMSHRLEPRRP
Rap guanine nucleotide exchange factor 3 (Homo sapiens), sequence (O95398 whole entry, looked up): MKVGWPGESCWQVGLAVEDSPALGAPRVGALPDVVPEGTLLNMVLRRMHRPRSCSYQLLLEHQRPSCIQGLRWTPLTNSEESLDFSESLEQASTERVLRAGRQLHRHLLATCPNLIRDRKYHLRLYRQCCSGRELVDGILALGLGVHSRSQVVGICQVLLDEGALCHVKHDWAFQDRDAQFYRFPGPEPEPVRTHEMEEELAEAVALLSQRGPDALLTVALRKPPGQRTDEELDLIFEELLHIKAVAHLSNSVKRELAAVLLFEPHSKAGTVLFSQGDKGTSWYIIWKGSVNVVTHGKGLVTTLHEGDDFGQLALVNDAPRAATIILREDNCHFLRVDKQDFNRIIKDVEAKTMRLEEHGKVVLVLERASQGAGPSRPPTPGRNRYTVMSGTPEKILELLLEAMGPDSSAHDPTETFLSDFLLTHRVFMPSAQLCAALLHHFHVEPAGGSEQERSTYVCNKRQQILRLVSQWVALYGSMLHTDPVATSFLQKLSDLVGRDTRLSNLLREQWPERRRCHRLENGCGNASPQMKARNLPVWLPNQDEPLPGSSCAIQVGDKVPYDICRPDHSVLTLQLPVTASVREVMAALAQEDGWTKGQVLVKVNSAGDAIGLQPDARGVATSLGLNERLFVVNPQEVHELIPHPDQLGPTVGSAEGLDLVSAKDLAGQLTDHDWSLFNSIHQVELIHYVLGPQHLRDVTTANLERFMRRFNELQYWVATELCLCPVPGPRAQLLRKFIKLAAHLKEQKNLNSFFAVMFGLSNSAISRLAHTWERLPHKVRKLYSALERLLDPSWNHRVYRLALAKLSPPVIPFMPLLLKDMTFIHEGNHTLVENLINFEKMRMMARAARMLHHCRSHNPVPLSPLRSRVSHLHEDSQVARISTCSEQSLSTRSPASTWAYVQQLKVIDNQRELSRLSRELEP

In the case of `CC1CCC(NC(=O)Cn2c3c(c(-c4ccccc4Cl)cc2=O)CCC3)CC1` (stereo not given), the Potency entry in assay [1] and in assay [3] was “inactive” throughout. The activation in assay [2] is 13.3% [at 17.1 µM, percent relative to cAMP agonist control]; in assay [5] it was 6.93% [at 30.8 µM]. Besides, the activity change, negative = inhibition in assay [4] is -11.4% [at 30.8 µM].
For the molecule `COc1ccc(OC)c(CCNC(=O)c2ccc(CS(=O)(=O)c3ccc(Br)cc3)o2)c1`, the Potency result in assay [1], in assay [2], in assay [3], in assay [4] and in assay [5] was “inactive” throughout.
Turning to `COc1cc(/C=C2/SC(=S)N(CC(=O)O)C2=O)ccc1OC(=O)c1cccs1`, the Potency result in assay [1], in assay [2], in assay [3], in assay [4] and in assay [5] was “inactive” each time.
Consider `CS(=O)(=O)c1ccc(C(=O)OCc2nnc(-c3ccccc3)o2)cc1[N+](=O)[O-]`, for which the Potency result in assay [1], in assay [2], in assay [3], in assay [4] and in assay [5] was “inactive” throughout.
For the molecule `CCc1ccc(OCC2c3cc(OC)c(OC)cc3CCN2C(C)=O)cc1` (stereo not given), the Potency entry in assay [1], in assay [2], in assay [4] and in assay [5] was “inactive” throughout. In addition, the Potency in assay [3] is 42.6 µM (active).
As for `Cc1nc2c(C(=O)NCc3ccc(F)cc3)c[nH]n2c(=O)c1Cl`, the Potency result in assay [1], in assay [2], in assay [3], in assay [4] and in assay [5] was “inactive” in each case.
For `CCN(CC)C(=O)CSc1nnc(-c2cccs2)n1Cc1ccco1`, the Potency entry in assay [1], in assay [2], in assay [3], in assay [4] and in assay [5] was “inactive” in each case.
With `COc1ccc(/C=C2\Sc3ccc(C(=O)N4CCN(Cc5ccccc5)CC4)cc3N(C)C2=O)cc1OC`, the Potency entry in assay [1], in assay [2], in assay [3], in assay [4] and in assay [5] was “inactive” each time.
`Cc1cc(Cl)ccc1OC(C)C(=O)Nc1ccc(C(=O)Nc2ccccc2C(=O)O)cc1` (stereo not given): the Potency entry in assay [1], in assay [2], in assay [3], in assay [4] and in assay [5] was “inactive” throughout.
In the case of `CCc1ccc(C=C2SC(=S)N(CCCC(=O)Nc3ccc(C(=O)O)cc3)C2=O)cc1`, the Potency entry in assay [1], in assay [2], in assay [3], in assay [4] and in assay [5] was “inactive” in each case.
With `Cc1ccc(S(=O)(=O)N/N=C/c2cc(Br)ccc2O)cc1`, the Potency result in assay [1], in assay [2], in assay [3], in assay [4] and in assay [5] was “inactive” each time.
Consider `CC(C)(C)c1ccc(Cn2nnc3c(=O)[nH]c(C4CCN(C(=O)Cc5cccs5)CC4)nc32)cc1`, for which the Potency result in assay [1], in assay [2], in assay [3], in assay [4] and in assay [5] was “inactive” in each case.
For the molecule `CCc1nnc(NS(=O)(=O)c2ccc(NCc3cc(Cl)cc(Cl)c3O)cc2)s1`, the Potency result in assay [1], in assay [2], in assay [4] and in assay [5] was “inactive” throughout. The Potency in assay [3] is 5.36 µM (active).
Regarding `CCCN(CCC)C(=O)Cn1c(=O)c2sccc2n2c(=S)sc(-c3ccccc3)c12`, the Potency entry in assay [1] and in assay [3] was “inactive” in each case. The activation is 2.59% [at 17.1 µM, percent relative to cAMP agonist control] in assay [2] and -0.211% [at 30.8 µM] in assay [5]. For the same molecule, in assay [4], the activity change, negative = inhibition is -19.9% [at 30.8 µM].
Consider `O=C(Nc1nc(-c2cc(F)ccc2F)cs1)C1=COCCO1`, for which the Potency entry in assay [1], in assay [2], in assay [3], in assay [4] and in assay [5] was “inactive” in each case.
As to `CCOC(=O)COc1ccc(/C=C(\C#N)c2nc3ccc(C)cc3[nH]2)cc1OC`, the Potency entry in assay [1], in assay [2], in assay [3], in assay [4] and in assay [5] was “inactive” in each case.
As to `O=Nc1c(O)c2ccccc2c2ccccc12`, the Potency result in assay [1] and in assay [3] was “inactive” throughout. Also, the activation in assay [2] is 0.886% [at 17.1 µM, percent relative to cAMP agonist control]; in assay [5], 24.1% [at 30.8 µM]. The activity change, negative = inhibition in assay [4] was -4.76% [at 30.8 µM].
For `COC(=O)c1cc(Sc2c(Cl)cccc2Cl)ccn1`, the Potency result in assay [1], in assay [2], in assay [4] and in assay [5] was “inactive” in each case. Also, in assay [3], the Potency is 30.1 µM (active).
Consider `Cc1[nH]c(=O)nc(SCc2cccc(Cl)c2)c1C#N`, for which the Potency result in assay [1], in assay [2], in assay [3], in assay [4] and in assay [5] was “inactive” throughout.
For the molecule `CC(C)(C)C(=O)NC(Nc1cccc2cccnc12)C(Cl)(Cl)Cl` (stereo not given), the Potency result in assay [1] and in assay [3] was “inactive” each time. The activation in assay [2] is 7.17% [at 17.1 µM, percent relative to cAMP agonist control]; in assay [5], 21.1% [at 30.8 µM]. Also, the activity change, negative = inhibition in assay [4] is -6% [at 30.8 µM].
For the molecule `N#Cc1c(SCC(=O)Nc2nncs2)sc2c(O)cc(=O)[nH]c12`, the Potency entry in assay [1], in assay [2], in assay [3], in assay [4] and in assay [5] was “inactive” throughout.
